# Measured values as given in PubChem BioAssay.
# Active and inactive are the calls of the source.
# Assays:
# [1] = small molecules captured by biotinylated probe aFSTL3 – biochemical, small-molecule microarray, fluorescence 635/667, stem cell growth factor project, primary screen (AID 1064); settings: higher = more signal;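 further: measures binding of the biotinylated anti-FSTL3 antibody to printed compounds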
# [2] = binders from COS7 lysate, DM2A8 probe, primary screen, torsin A project, cell lysate, small-molecule microarray, fluorescence 635/667 (AID 1065); settings: higher = more signal, COS7 lysate expressing mutant human TOR1A
# [3] = small molecules captured by biotinylated probe aFGF2 – biochemical, small-molecule microarray, fluorescence 635/667, stem cell growth factor project, primary screen (AID 1067); settings: higher = more signal;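 further: measures binding of biotinylated aFGF2 protein to printed compounds on slides; z-score merges feature fluorescence and signal-to-noise across triplicate slides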
# [4] = small molecules captured by biotinylated probe aFGF10 – biochemical, small-molecule microarray, fluorescence 635/667, stem cell growth factor project, primary screen (AID 1071); settings: higher = more signal;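 further: score merges 667 nm spot intensity and signal to noise from triplicate slides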
# [5] = target: Neurogenic locus notch homolog protein 2 (Homo sapiens) (UniProt Q04721); assay: small molecules binding Notch2 protein – biochemical, small-molecule microarray, 635 nm fluorescence, stem cell growth factors, primary screen (AID 1073); settings: higher = more signal
# [6] = target: Pro-neuregulin-1, membrane-bound isoform (Homo sapiens) (UniProt Q02297); assay: small molecules binding neuregulin-1 protein – biochemical, small-molecule microarray, fluorescence 635/667, psychiatric disease protein project, primary screen (AID 1075); settings: NRG1 binding, 635 nm fluorescence, higher = more signal;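 further: score combines 667 nm spot fluorescence with signal to noise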
# [7] = system: Neuregulin-1 EGF-like domain; assay: small molecules binding NRG1 EGF domain – biochemical, small-molecule microarray, 635 nm fluorescence, primary screen (AID 1081); settings: higher = more signal;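 further: binding of the protein to compounds printed on small-molecule microarray slides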
# [8] = FRG1 expression reporter modulators in myotubes – cell-based, C2C12 myotubes, firefly/Renilla luciferase, luminescence, FRG1 inhibition for FSHD, primary screen (AID 1084); settings: FRG1 promoter luciferase, higher = more signal, called active from +8 up or from −8 down
# [9] = small molecules captured by biotinylated probe aFST – biochemical, small-molecule microarray, fluorescence 635/667, stem cell growth factor project, primary screen (AID 1086); settings: higher = more signal;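 further: score merges 667 nm fluorescence with signal-to-noise of each printed compound spot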
# [10] = binders of probe aHhip on microarray, primary screen, stem cell growth factor project, biochemical, small-molecule microarray, fluorescence 635/667 (AID 1087); settings: higher = more signal;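 further: score merges spot fluorescence at 667nm with spot signal to noise ratio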
# [11] = system: PRMT1 (protein arginine N-methyltransferase 1); assay: small molecules binding arginine methyltransferase PRMT1 – biochemical, small-molecule microarray, 635 nm fluorescence, primary screen (AID 1088); settings: higher = more signal;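 further: binding of Prmt1 protein to compounds spotted on small-molecule microarray slides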
# [12] = growth effects on S. cerevisiae YJM789 – YJM789 clinical isolate, OD600, 24 h, basal, primary screen (AID 1089); settings: higher = more signal, called active from +8 up or from −8 down;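 further: growth of clinical yeast isolate S. cerevisiae YJM 789 seeded 1000 cells per well; test concentration not given here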
# [13] = S. pombe growth modifiers, basal conditions – strain 972, OD600, 24 h, no modulator, primary screen (AID 1090);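 further: basal condition with compound alone and no growth modifier present; test concentration not given here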; settings: S. pombe 972 growth, higher = more signal, called active from +8 up or from −8 down
# [14] = budding yeast growth modifiers under rapamycin – strain BY4716, OD600, 96 h, primary screen (AID 1091); further: test concentration not given here; settings: S. cerevisiae BY4716 + rapamycin, higher = more signal, called active from +8 up or from −8 down
# [15] = target: Torsin-1A-interacting protein 2 (Homo sapiens) (UniProt Q8NFQ8); assay: small molecules binding lysate-expressed LULL1 – cell lysate, human LULL1 lysate, 635/667 nm fluorescence, primary screen (AID 1092); settings: small-molecule microarray, hLULL1 lysate binding, 635 nm fluorescence; higher = more signal;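 further: probe is lysate of COS7 cells overexpressing human LULL1; score merges per-feature 667 nm fluorescence with signal-to-noise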
# [16] = optical density change of DRC41 E. coli – strain DRC41, OD650, 24 h, E. coli filamentation project, primary screen (AID 1093);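 further: MC1000 strain lacking acrAB efflux and sulA so SOS filamentation is blocked; test concentration not given here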; settings: E. coli DRC41 growth, higher = more signal, called active from +8 up or from −8 down
# [17] = probe aLefty2 binding to arrayed compounds – biochemical, biotinylated probe, 635/667 nm fluorescence, primary screen (AID 1094); settings: small-molecule microarray, higher = more signal;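 further: score merges spot fluorescence near 667 nm with spot signal-to-noise ratio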
# [18] = system: Noggin (protein binding on small-molecule microarray); assay: small molecules binding Noggin protein – biochemical, 635/667 nm fluorescence, primary screen (AID 1095); settings: 635 nm fluorescence, higher = more signal;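 further: score merges 667 nm feature fluorescence with signal to noise over triplicate slides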
# [19] = target: Neurogenic locus notch homolog protein 3 (Homo sapiens) (UniProt Q9UM47); assay: small molecules binding NOTCH3 protein – biochemical, 635/667 nm fluorescence, primary screen (AID 1096); settings: small-molecule microarray, 635 nm fluorescence, higher = more signal
# [20] = probe aEGFR binding to arrayed compounds – biochemical, biotinylated probe, 635/667 nm fluorescence, primary screen (AID 1097); settings: small-molecule microarray, higher = more signal;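 further: probe is a biotinylated anti-EGFR antibody binding compounds printed on slides; score combines fluorescence near 667 nm and signal to noise of each spot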
# Chain of Neurogenic locus notch homolog protein 3 (Homo sapiens) (Q9UM47 whole entry, looked up): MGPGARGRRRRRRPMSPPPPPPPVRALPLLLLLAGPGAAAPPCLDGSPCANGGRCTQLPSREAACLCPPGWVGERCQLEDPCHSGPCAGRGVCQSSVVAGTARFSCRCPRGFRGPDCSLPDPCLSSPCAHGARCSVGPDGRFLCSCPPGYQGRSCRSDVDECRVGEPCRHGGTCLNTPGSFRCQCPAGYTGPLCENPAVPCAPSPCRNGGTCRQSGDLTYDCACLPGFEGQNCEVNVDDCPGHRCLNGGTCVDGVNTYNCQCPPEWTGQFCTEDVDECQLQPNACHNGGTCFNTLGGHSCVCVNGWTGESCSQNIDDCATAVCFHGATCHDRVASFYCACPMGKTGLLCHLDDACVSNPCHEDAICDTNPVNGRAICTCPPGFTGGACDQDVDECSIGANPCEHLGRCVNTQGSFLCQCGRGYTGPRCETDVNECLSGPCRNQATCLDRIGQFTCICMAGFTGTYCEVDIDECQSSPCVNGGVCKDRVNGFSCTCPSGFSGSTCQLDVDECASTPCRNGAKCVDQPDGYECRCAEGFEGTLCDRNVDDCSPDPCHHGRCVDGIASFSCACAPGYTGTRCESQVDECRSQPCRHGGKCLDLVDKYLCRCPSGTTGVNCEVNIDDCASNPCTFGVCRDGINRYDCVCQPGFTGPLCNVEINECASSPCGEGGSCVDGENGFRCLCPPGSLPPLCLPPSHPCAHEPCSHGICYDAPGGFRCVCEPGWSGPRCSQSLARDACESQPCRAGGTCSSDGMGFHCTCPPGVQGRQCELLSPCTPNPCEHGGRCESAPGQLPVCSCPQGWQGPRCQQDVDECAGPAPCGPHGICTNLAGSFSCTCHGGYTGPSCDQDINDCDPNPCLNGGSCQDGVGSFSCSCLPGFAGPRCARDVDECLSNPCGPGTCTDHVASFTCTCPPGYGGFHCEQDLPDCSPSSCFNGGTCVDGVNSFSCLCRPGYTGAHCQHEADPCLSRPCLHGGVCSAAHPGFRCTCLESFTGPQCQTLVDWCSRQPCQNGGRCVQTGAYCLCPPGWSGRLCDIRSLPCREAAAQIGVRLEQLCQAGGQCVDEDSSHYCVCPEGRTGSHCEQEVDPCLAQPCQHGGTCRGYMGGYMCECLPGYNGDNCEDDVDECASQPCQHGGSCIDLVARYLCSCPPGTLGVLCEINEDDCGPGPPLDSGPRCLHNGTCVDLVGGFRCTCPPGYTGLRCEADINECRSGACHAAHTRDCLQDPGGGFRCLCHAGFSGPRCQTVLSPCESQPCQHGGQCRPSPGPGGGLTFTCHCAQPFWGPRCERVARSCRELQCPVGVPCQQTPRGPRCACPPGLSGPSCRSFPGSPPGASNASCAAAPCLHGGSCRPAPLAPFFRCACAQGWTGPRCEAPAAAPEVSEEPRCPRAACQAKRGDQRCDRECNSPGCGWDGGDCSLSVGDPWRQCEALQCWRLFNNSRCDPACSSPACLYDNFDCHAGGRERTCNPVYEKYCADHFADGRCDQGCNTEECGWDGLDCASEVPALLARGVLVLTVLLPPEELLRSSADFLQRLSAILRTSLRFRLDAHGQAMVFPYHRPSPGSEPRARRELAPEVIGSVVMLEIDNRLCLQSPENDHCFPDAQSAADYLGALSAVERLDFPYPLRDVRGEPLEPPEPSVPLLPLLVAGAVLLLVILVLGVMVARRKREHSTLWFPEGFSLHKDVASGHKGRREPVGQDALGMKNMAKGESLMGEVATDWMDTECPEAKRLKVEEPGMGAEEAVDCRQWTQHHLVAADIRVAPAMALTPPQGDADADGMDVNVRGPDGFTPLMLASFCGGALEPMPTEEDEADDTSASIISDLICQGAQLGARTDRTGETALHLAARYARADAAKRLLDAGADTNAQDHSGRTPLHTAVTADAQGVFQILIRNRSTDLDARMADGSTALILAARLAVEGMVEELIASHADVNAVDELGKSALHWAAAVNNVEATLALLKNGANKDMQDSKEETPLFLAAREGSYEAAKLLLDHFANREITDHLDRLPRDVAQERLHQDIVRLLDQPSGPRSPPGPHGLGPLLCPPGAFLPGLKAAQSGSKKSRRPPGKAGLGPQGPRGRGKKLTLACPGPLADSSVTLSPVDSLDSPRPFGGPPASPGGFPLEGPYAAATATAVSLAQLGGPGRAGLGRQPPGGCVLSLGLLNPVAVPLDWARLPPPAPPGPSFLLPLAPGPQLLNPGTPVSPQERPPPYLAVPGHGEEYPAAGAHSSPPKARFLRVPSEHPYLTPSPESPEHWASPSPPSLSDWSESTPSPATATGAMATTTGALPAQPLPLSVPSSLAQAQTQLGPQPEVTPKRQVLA
# Chain of Neurogenic locus notch homolog protein 2 (Homo sapiens) (Q04721 whole entry, looked up, canonical isoform): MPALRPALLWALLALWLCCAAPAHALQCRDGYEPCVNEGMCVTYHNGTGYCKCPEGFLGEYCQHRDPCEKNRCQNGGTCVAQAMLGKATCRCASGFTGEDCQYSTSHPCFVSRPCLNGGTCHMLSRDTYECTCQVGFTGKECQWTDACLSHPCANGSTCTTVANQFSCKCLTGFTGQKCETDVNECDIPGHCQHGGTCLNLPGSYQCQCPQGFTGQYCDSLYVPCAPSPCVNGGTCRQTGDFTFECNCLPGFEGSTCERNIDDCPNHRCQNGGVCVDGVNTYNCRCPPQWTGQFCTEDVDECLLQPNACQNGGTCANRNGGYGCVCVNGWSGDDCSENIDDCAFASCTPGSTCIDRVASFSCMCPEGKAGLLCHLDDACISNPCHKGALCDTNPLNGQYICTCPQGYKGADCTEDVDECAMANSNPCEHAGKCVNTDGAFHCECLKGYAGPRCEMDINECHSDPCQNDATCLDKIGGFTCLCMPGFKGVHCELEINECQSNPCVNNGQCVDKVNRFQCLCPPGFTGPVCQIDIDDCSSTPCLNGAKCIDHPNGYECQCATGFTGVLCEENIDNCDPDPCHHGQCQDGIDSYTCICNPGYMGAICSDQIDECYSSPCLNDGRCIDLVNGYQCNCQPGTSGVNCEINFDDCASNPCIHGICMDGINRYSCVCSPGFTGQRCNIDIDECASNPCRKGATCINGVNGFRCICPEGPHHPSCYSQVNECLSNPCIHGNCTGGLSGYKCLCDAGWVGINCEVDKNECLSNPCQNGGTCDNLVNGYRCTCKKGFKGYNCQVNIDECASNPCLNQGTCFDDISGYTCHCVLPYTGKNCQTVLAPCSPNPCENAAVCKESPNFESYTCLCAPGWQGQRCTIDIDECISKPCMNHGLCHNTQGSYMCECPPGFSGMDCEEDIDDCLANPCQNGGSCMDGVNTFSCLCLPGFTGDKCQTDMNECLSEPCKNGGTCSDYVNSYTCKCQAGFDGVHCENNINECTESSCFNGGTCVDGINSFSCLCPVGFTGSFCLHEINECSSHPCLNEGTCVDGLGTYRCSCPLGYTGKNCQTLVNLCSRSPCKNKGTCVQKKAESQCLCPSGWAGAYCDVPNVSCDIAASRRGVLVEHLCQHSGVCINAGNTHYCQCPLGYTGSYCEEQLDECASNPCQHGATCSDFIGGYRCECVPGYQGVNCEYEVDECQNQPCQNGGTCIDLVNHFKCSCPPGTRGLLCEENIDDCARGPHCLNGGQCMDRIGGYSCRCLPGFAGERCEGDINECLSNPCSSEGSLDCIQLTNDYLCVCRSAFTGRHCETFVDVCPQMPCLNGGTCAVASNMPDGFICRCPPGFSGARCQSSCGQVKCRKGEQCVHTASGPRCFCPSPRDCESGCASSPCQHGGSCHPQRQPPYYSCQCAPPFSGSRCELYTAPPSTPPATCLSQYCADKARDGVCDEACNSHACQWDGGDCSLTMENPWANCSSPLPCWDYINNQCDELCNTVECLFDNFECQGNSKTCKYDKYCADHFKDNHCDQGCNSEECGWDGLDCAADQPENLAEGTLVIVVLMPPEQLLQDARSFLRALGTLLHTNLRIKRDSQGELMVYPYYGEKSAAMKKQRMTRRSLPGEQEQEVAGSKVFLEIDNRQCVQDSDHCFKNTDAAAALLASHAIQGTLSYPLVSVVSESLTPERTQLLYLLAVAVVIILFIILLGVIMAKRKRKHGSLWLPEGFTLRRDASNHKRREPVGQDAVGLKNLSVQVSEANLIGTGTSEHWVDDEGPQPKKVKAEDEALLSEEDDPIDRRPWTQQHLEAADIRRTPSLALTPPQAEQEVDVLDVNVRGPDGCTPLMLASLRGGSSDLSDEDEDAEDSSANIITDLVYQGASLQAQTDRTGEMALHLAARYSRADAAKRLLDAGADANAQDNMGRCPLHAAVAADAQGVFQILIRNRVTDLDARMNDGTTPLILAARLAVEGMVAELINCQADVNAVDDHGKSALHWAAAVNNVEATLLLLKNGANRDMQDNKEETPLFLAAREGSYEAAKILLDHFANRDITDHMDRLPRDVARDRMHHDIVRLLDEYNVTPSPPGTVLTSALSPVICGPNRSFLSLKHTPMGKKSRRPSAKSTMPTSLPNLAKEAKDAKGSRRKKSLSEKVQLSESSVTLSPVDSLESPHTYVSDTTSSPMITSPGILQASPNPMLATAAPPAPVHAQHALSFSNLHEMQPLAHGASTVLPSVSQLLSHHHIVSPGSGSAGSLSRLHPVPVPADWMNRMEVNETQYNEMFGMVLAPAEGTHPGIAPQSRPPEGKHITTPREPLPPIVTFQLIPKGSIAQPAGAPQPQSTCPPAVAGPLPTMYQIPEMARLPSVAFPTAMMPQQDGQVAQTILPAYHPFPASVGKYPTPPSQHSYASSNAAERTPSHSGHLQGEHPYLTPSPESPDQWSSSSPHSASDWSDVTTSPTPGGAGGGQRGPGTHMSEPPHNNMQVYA
SMILES,composite z-score [1],composite z-score [2],composite z-score [3],composite z-score [4],composite z-score [5],composite z-score [6],composite z-score [7],z-score [8],composite z-score [9],composite z-score [10],composite z-score [11],z-score [12],z-score [13],z-score [14],composite z-score [15],z-score [16],composite z-score [17],composite z-score [18],composite z-score [19],composite z-score [20]
O=C1O[C@H](c2ccccc2)[C@H](c2ccccc2)N2[C@H]1[C@@H](C(=O)Nc1nc3ccccc3s1)[C@]1(C(=O)Nc3ccc(C#CCCO)cc31)[C@H]2c1ccc(OCCO)cc1,-0.379,0.135,0.0401,1.14,1.19,0.887,0.975,-0.0455 (inactive),0.119,0.224,1.55,0.737 (inactive),0.933 (inactive),2.84 (inactive),3.19,0.0573 (inactive),-0.137,1.72,1.12,-0.0368
O=C1O[C@H](c2ccccc2)[C@H](c2ccccc2)N2[C@H]1[C@@H](C(=O)N1CCN(c3ncccn3)CC1)[C@]1(C(=O)Nc3ccc(C#CC4=CCCCC4)cc31)[C@H]2c1ccc(O)cc1,-0.001,0.542,-0.0523,0.768,1.28,1.11,1.24,-0.63 (inactive),0.502,-0.201,1.54,1.92 (inactive),1.48 (inactive),2.97 (inactive),2.76,0.454 (inactive),-0.0313,0.555,0.79,0.0624
COC(=O)[C@@]1(Cc2ccc(OC)cc2)[C@H]2c3cc(C(=O)N4CCCC4)n(Cc4ccsc4Br)c3C[C@H]2CN1C(=O)c1ccccc1,0.588,-0.594,-0.1,0.188,1.6,1.68,1.08,3.4 (inactive),1.37,-0.367,-0.356,-0.168 (inactive),0.0021 (inactive),-0.887 (inactive),2.91,-0.29 (inactive),0.498,-0.0969,0.855,0.122
COC(=O)C=C(CC(O)c1cccc(Cl)c1)OC (stereo not given),1.55,0.172,0.54,0.0631,-0.0372,1.76,1.21,-4.2 (inactive),1.65,-0.0879,0.0922,-4.19 (inactive),-10.8 (active),-1.02 (inactive),2.4,0.0753 (inactive),1.06,-0.309,-0.547,0.115
